Data from PubChem BioAssay (NCATS).
“And” between values parts separate entries of the source, which are not always exact repeats. Identical values can stand only once. Inconclusive results are not listed. Values without a mark were called inactive. The source made the active and inactive calls. The call rests on the fitted dose curve; in most records, active means well fitted curve in the direction sought with a large enough effect; inconclusive means small, poorly fitted or top-dose-only effect, or another doubt; inactive means no such curve, though single readings can be large; an effect the other way counts as inactive or inconclusive.

Columns and labels:
[1] = Viability qHTS for spleen associated tyrosine kinase inhibitor (SYKi) naive MV4-11 cells (AID 1963823); further: nearly all actives have a fitted effect of over 40% in size
Outline: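 Read-out: CellTiter-Glo luminescence. Exposure: 72 hr, 37 C, 5% CO2, 95% humidity. Cells: MV4-11 without SYK inhibitor history, 500/well, qHTS format.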

[2] = Viability qHTS for spleen associated tyrosine kinase inhibitor (SYKi) drug resistant MV4-11 cells (AID 1963824); further: nearly all actives have a fitted effect of over 35% in size
Outline: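 SYK-inhibitor-resistant MV4-11 AML cells were seeded at 500 per well onto compound and cultured 72 hours (37 °C, 5% CO2). CellTiter-Glo was then added, and after 10 min at room temperature, luminescence gave viability.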

[3] = Cellular viability qHTS for adrenocortical cancer (ACC) cell line SW-13 (AID 1963989); details: SW-13 ACC cells viability, CellTiter-Glo, 48 h; activity (max response): stronger effect = lower value; further: nearly all actives have a fitted effect of over 65% in size;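 on activity (max response): cells grown in serum-free medium with ITS supplement; on the % scale 0 is the no-effect control and ±100 the full control effect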
Outline: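 IC50 and maximal-response values come from four-parameter logistic fits of titration data. SW-13 cells in serum-free medium received compounds (up to 46 uM final) for 48 h before CellTiter-Glo luminescence.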

[4] = Cellular viability qHTS for adrenocortical cancer (ACC) cell line NCI-H295R (AID 1963990); further: nearly all actives have a fitted effect of over 60% in size
Outline: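 Adrenocortical carcinoma cells, suspended at 300 000 cells/mL in serum-free DMEM plus ITS, rested overnight before pin transfer of compound. After two days' incubation, ATP-dependent luminescence was recorded and curve-fitted.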
Potency means the concentration at half of the fitted maximal effect.

## CN1[C@@H]2CCC[C@H]1CC(NC(=O)c1nn(C)c3ccccc13)C2 (stereo partly specified)
[1]
  Potency: inactive
[2]
  Potency: inactive
[3]
  activity (max response): 2.83%
[4]
  Potency: inactive

## COc1ccc(CNC(=O)c2cc(-c3cncc(Cl)c3)cnc2-c2ccccn2)nc1OC
[1]
  Potency: inactive
[2]
  Potency: inactive
[3]
  activity (max response): -20.5%
[4]
  Potency: inactive

## O=c1[nH]c(=O)n([C@H]2CCCO2)cc1F
[1]
  Potency: 14600 nM (active)
[2]
  Potency: 10.6 µM (active) and 9.2 µM (active)
[3]
  activity (max response): -5.11%
[4]
  Potency: inactive

## O=C(NCCCNc1nc(Nc2cccc(CN3CCOCC3)c2)ncc1C1CC1)C1CCC1
[1]
  Potency: 132 nM (active)
[2]
  Potency: 291 nM (active)
[3]
  activity (max response): 10.1%
[4]
  Potency: inactive

## C#CCN(C)Cc1ccccc1
[1]
  Potency: inactive
[2]
  Potency: inactive
[3]
  activity (max response): 11.7%
[4]
  Potency: inactive

## N#Cc1cc(NC(=O)C(=O)O)c(Cl)c(NC(=O)C(=O)O)c1
[1]
  Potency: inactive
[2]
  Potency: inactive
[3]
  activity (max response): 14%
[4]
  Potency: inactive

## Fc1cccc(-n2cnc3c(NCc4nc5c(F)c(F)ccc5[nH]4)nc(N4CCOCC4)nc32)c1
[1]
  Potency: 59 nM (active)
[2]
  Potency: 186 nM (active)
[3]
  Potency: 112 nM (active)
[4]
  Potency: 447 nM (active)

## COc1cc(F)ccc1-c1ncnc(Nc2cccc(CS(C)(=N)=O)c2)n1 (stereo unspecified)
[1]
  Potency: 1160 nM (active)
[2]
  Potency: 1160 nM (active)
[3]
  Potency: 6310 nM (active)
[4]
  Potency: 7080 nM (active)

## CC1=C(CO)C(=O)O[C@@H]([C@@H](C)[C@H]2CC[C@H]3[C@@H]4C[C@H]5O[C@]56[C@@H](O)C=CC(=O)[C@]6(C)[C@H]4CC[C@]23C)C1
[1]
  Potency: 296 nM (active)
[2]
  Potency: 317 nM (active) and 263 nM (active)
[3]
  Potency: 1580 nM (active)
[4]
  Potency: 447 nM (active)
